Targets with a hit are over-represented here; the source holds about 7,900 in all. About 0.6% of all pairs of compound and target were hits.
Assays:
Assay in all cases: log2 fold change, soluble protein after heating vs DMSO (PISA); higher = thermal stabilisation; K562 cells, 10 uM, 30 min; active = over 0.2 and 3.5 SD of the protein, either way, in both replicates (recomputed)
IRAK-1-4 Inhibitor I = compound: C1COCCN1CCN2C3=CC=CC=C3N=C2NC(=O)C4=CC(=CC=C4)[N+](=O)[O-] [IRAK-1-4 Inhibitor I]
Procedure, shortened: (§1)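 Aliquots of K562 cells (2×10^6 cells/mL) treated with 10 μM compound for 30 min were heated for 3 min over 48°C-58°C. After pooling and extraction in PBS with 0.5% NP-40 at 4°C, soluble protein from a 21,000xg, 90 min spin was quantified by TMTpro 16plex LC-MS/MS with channel sums equalised. Thermal stability is expressed against control samples, from duplicates, as a log2 fold change.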

ibrutinib = compound: C=CC(=O)N1CCC[C@@H](n2nc(-c3ccc(Oc4ccccc4)cc3)c3c(N)ncnc32)C1 [ibrutinib]
Procedure, shortened: as §1

[1] = compound: CC(=O)c1cnc2ccc(-c3cc(Cl)c(O)c(Cl)c3)nc2c1N[C@H]1CC[C@H](CN(C)C)CC1
Procedure, shortened: as §1

ralimetinib = compound: CC(C)(C)Cn1c(N)nc2ccc(-c3[nH]c(C(C)(C)C)nc3-c3ccc(F)cc3)nc21 [ralimetinib]
Procedure, shortened: as §1

[2] = compound: CC(C)(O)CC(=O)NCCn1ccc2ncnc(Nc3ccc(Oc4cccc(C(F)(F)F)c4)c(Cl)c3)c21
Procedure, shortened: as §1

[3] = compound: CC(C)C1=C2N=C(C=C(N2N=C1)NCC3=CC=CC=C3)NCCCCCCN
Procedure, shortened: as §1

[4] = compound: CC(C)C[C@@H](C=O)NC(=O)[C@H](CC(C)C)NC(=O)[C@H](CC(C)C)NC(=O)OCc1ccccc1
Procedure, shortened: as §1

pinometostat = compound: CC(C)N(C[C@H]1O[C@@H](n2cnc3c(N)ncnc32)[C@H](O)[C@@H]1O)[C@H]1C[C@@H](CCc2nc3cc(C(C)(C)C)ccc3[nH]2)C1 [pinometostat]
Procedure, shortened: as §1

[5] = compound: CC1=C(C(CC(=O)N1)C2=CC=C(C=C2)C(F)(F)F)C(=O)NC3=C(C=C4C(=C3)C=NN4)F
Procedure, shortened: as §1

[6] = compound: CC1=C(C2=C(C=C1)C(=O)C3=CC=CC=C3N2CCCN)C
Procedure, shortened: as §1

[7] = compound: CC1=C(C=C(C=C1)NC(=O)C2=CC(=CC=C2)C(C)(C)C#N)NC3=CC4=C(C=C3)N=CN(C4=O)C
Procedure, shortened: as §1

[8] = compound: CC1=C(C=C(C=C1)NC(=O)C2=CC(=CC=C2)N(C)C)NC(=O)C3=CC=C(C=C3)O
Procedure, shortened: as §1

[9] = compound: CC1=CC=C(C=C1)SC2=C3C=C(SC3=CN=C2)C(=O)N
Procedure, shortened: as §1

[10] = compound: CC1=NC(=CC=C1)C2=C(N=C(N2)C(C)(C)C)C3=CC4=NC=CN=C4C=C3
Procedure, shortened: as §1

Nexturastat A = compound: CCCCN(Cc1ccc(C(=O)NO)cc1)C(=O)Nc1ccccc1 [Nexturastat A]
Procedure, shortened: as §1

vemurafenib = compound: CCCS(=O)(=O)Nc1ccc(F)c(C(=O)c2c[nH]c3ncc(-c4ccc(Cl)cc4)cc23)c1F [vemurafenib]
Procedure, shortened: as §1

[11] = compound: CCCS(=O)(=O)Nc1ccc(F)c(C(=O)c2c[nH]c3ncc(Cl)cc23)c1F
Procedure, shortened: as §1

[12] = compound: CCCc1cc(C)[nH]c(=O)c1CNC(=O)c1cc(-c2ccnc(N3CCN(C)CC3)c2)cc2c1cnn2C(C)C
Procedure, shortened: as §1

givinostat = compound: CCN(CC)Cc1ccc2cc(COC(=O)Nc3ccc(C(=O)NO)cc3)ccc2c1 [givinostat]
Procedure, shortened: as §1

barasertib = compound: CCN(CCCOc1ccc2c(Nc3cc(CC(=O)Nc4cccc(F)c4)[nH]n3)ncnc2c1)CCOP(=O)(O)O [barasertib]
Procedure, shortened: as §1

Sequence of UniProt Q14790 (Q14790 whole entry, looked up): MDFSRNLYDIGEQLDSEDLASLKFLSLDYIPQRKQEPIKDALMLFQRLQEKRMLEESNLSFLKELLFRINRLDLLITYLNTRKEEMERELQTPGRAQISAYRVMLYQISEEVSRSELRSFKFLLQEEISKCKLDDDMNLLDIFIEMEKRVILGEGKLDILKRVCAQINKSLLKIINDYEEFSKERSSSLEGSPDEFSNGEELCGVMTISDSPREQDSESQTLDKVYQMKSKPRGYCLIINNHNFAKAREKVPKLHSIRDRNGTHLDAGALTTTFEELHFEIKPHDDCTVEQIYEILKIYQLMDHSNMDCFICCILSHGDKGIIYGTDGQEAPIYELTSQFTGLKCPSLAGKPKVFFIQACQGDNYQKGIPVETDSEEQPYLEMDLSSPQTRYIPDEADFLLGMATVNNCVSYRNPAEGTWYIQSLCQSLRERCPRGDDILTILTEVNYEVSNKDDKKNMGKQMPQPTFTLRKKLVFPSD
Sequence of UniProt P42574 (P42574 whole entry, looked up): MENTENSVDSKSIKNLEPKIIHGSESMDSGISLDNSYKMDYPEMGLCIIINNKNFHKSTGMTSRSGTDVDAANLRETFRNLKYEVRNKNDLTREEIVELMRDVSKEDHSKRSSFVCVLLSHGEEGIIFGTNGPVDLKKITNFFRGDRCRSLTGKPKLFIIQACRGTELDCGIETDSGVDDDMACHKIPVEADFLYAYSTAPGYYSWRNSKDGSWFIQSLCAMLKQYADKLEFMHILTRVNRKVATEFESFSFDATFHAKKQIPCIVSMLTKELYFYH
Sequence of UniProt Q53ET0 (Q53ET0 whole entry, looked up): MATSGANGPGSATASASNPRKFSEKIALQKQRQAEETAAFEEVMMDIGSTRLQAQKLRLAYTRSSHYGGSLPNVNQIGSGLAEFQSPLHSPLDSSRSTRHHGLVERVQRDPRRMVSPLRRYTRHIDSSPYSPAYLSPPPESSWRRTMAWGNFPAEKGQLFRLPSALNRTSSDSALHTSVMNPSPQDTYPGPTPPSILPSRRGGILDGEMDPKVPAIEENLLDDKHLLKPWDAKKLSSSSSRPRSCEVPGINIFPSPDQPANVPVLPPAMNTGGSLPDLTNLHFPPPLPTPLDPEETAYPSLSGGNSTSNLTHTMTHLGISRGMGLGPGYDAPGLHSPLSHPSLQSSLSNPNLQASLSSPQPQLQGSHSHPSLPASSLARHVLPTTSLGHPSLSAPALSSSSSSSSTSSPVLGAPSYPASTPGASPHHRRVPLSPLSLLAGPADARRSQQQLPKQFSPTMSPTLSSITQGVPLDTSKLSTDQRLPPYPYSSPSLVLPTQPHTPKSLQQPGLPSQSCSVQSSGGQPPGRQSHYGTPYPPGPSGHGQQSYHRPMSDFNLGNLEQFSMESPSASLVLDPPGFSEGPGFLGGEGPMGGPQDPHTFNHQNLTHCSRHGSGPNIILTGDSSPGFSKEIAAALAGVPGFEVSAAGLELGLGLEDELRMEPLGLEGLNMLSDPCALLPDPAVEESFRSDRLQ
Sequence of UniProt P0C0L4 (P0C0L4 whole entry, looked up): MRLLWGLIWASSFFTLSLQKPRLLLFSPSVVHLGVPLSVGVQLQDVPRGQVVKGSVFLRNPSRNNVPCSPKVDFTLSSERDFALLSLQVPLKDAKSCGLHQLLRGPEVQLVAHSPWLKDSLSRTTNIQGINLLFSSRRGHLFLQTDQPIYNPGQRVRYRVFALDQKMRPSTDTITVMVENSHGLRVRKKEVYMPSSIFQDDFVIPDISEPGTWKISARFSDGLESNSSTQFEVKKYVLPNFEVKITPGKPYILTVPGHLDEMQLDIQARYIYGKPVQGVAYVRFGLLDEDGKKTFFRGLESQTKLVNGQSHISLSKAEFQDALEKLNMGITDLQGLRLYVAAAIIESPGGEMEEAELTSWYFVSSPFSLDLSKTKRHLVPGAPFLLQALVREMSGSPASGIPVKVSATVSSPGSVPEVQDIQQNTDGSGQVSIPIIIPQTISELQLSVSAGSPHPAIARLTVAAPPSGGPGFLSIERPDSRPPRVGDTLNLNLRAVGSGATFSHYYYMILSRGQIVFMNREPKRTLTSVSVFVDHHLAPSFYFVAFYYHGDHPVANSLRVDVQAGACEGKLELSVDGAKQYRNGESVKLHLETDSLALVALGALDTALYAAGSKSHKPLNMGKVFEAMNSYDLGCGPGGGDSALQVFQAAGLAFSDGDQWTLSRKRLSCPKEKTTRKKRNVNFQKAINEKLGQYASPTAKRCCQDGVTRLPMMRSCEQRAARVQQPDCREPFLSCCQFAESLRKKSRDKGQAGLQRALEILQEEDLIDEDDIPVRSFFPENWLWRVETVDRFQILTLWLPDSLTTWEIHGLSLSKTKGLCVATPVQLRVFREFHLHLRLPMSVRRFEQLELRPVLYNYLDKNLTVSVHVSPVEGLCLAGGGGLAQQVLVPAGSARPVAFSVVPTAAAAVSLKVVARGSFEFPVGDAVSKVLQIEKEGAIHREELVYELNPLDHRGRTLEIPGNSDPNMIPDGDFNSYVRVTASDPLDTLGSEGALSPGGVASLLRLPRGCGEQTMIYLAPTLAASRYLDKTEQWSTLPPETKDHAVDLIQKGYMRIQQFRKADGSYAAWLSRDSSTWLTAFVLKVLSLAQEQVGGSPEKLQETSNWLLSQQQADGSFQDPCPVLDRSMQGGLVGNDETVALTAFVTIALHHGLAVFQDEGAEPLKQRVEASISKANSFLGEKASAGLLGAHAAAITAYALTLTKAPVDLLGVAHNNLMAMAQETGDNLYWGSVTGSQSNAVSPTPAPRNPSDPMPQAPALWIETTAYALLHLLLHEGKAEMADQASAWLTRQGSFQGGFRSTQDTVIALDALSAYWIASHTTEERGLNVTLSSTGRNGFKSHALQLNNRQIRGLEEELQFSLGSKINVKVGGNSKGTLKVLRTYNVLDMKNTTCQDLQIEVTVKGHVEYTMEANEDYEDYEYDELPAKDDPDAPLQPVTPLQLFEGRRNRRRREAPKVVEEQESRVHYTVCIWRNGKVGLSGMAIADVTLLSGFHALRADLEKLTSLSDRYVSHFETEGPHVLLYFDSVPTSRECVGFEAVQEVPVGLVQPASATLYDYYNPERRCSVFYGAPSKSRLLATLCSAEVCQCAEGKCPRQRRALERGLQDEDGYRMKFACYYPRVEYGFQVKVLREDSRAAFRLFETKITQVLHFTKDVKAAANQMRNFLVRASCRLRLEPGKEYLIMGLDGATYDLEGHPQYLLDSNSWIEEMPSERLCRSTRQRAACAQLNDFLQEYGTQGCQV
Sequence of UniProt Q00536 (Q00536 whole entry, looked up): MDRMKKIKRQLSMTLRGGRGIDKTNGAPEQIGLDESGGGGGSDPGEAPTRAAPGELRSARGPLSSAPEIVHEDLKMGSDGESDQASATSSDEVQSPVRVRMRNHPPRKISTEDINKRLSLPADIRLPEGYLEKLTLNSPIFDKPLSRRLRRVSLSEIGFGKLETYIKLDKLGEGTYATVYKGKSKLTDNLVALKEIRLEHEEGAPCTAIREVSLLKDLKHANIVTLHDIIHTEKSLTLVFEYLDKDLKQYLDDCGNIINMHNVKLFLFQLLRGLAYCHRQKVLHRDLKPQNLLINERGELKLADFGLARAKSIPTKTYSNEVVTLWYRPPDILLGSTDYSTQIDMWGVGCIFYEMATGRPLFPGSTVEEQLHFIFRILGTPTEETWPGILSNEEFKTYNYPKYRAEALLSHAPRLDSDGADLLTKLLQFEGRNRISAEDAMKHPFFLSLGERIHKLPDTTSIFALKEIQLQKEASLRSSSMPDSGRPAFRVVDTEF
Sequence of UniProt P50750 (P50750 whole entry, looked up): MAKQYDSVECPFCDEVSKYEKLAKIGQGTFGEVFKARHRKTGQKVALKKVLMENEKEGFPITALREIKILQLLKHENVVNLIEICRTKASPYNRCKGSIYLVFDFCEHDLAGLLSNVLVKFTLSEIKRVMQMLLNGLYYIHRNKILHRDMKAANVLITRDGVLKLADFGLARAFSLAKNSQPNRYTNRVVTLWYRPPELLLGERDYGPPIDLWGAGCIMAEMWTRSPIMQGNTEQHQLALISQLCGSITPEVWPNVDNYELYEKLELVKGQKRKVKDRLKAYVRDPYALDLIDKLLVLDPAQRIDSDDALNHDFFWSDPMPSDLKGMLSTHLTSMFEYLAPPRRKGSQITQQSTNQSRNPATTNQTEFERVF
Sequence of UniProt Q7L3B6 (Q7L3B6 whole entry, looked up): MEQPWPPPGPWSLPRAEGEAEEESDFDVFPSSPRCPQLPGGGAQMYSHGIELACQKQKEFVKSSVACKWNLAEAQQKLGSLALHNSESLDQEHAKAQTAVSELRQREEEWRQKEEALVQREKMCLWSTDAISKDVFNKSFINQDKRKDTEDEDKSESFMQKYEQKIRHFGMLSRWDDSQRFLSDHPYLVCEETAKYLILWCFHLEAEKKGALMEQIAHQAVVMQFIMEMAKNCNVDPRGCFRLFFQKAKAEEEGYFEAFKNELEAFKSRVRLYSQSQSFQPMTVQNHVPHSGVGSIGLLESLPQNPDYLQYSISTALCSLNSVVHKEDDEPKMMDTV
Sequence of UniProt Q99653 (Q99653 whole entry, looked up): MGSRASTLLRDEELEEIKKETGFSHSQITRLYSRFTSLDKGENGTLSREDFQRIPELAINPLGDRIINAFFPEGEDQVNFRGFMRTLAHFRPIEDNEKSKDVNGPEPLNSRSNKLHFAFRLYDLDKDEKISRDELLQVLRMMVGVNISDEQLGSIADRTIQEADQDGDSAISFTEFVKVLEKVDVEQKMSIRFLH
Sequence of UniProt Q00587 (Q00587 whole entry, looked up): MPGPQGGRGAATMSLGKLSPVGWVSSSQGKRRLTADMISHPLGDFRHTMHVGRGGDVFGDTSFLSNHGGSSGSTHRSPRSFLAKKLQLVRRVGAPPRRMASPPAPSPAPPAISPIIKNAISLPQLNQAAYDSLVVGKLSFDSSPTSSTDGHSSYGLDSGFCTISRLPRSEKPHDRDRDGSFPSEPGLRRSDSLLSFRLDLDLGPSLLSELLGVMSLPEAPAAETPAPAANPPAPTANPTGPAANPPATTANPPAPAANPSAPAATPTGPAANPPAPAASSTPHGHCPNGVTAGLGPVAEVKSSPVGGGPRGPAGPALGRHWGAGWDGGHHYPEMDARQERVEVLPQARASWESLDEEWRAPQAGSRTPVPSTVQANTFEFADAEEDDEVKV

Target	log2 fold change (IRAK-1-4 Inhibitor I)	log2 fold change (ibrutinib)	log2 fold change [1]	log2 fold change (ralimetinib)	log2 fold change [2]	log2 fold change [3]	log2 fold change [4]	log2 fold change (pinometostat)	log2 fold change [5]	log2 fold change [6]	log2 fold change [7]	log2 fold change [8]	log2 fold change [9]	log2 fold change [10]	log2 fold change (Nexturastat A)	log2 fold change (vemurafenib)	log2 fold change [11]	log2 fold change [12]	log2 fold change (givinostat)	log2 fold change (barasertib)
CDK16 isoform 2 (UniProt Q00536)	-0.029 (inactive)	-0.018 (inactive)	0.843 (active)	0.05 (inactive)	-0.031 (inactive)	0.069 (inactive)	0.059 (inactive)	0.016 (inactive)	-0.03 (inactive)	0.025 (inactive)	0.003 (inactive)	-0.017 (inactive)	0.028 (inactive)	0.021 (inactive)	-0.052 (inactive)	-0.072 (inactive)	0.027 (inactive)	-0.101 (inactive)	-0.043 (inactive)	-0.023 (inactive)
CRTC2 (UniProt Q53ET0)	-0.024 (inactive)	-0.048 (inactive)	-0.151 (inactive)	0 (inactive)	-0.053 (inactive)	-0.058 (inactive)	-0.032 (inactive)	0.01 (inactive)	0.113 (inactive)	0.101 (inactive)	0.055 (inactive)	0.055 (inactive)	-0.051 (inactive)	0.017 (inactive)	-0.03 (inactive)	0.039 (inactive)	0.031 (inactive)	0.103 (inactive)	0.181 (inactive)	0.062 (inactive)
CDC37L1 (UniProt Q7L3B6)	0.004 (inactive)	-0.018 (inactive)	-0.012 (inactive)	-0.059 (inactive)	-0.118 (inactive)	-0.004 (inactive)	0 (inactive)	-0.015 (inactive)	0.062 (inactive)	-0.281 (inactive)	0.035 (inactive)	0.001 (inactive)	-0.054 (inactive)	-0.021 (inactive)	-0.028 (inactive)	-0.008 (inactive)	0.019 (inactive)	0.063 (inactive)	0.044 (inactive)	0.063 (inactive)
CASP8 isoform 9 (UniProt Q14790)	-0.056 (inactive)	-0.027 (inactive)	0.098 (inactive)	-0.058 (inactive)	-0.092 (inactive)	-0.264 (inactive)	-0.025 (inactive)	0.124 (inactive)	0.028 (inactive)	0 (inactive)	-0.054 (inactive)	-0.092 (inactive)	0.017 (inactive)	-0.049 (inactive)	0.064 (inactive)	0 (inactive)	0.177 (inactive)	0.114 (inactive)	0.115 (inactive)	0 (inactive)
CDK11B (UniProt P21127)	-0.151 (inactive)	-0.026 (inactive)	2.34 (active)	0.04 (inactive)	-0.006 (inactive)	-0.116 (inactive)	0.076 (inactive)	-0.11 (inactive)	-0.009 (inactive)	-0.366 (active)	-0.079 (inactive)	0.214 (inactive)	-0.109 (inactive)	0.071 (inactive)	0.038 (inactive)	0.029 (inactive)	-0.064 (inactive)	-0.063 (inactive)	0.114 (inactive)	0.028 (inactive)
CDC42EP1 (UniProt Q00587)	0.097 (inactive)	0.086 (inactive)	-0.527 (active)	0.076 (inactive)	-0.104 (inactive)	-0.43 (active)	-0.009 (inactive)	-0.043 (inactive)	-0.054 (inactive)	-0.055 (inactive)	-0.005 (inactive)	0.034 (inactive)	-0.002 (inactive)	0.073 (inactive)	0.022 (inactive)	0.011 (inactive)	-0.022 (inactive)	0.075 (inactive)	0.15 (inactive)	-0.004 (inactive)
COX5A (UniProt P20674)	0.041 (inactive)	0.008 (inactive)	-0.09 (inactive)	-0.053 (inactive)	-0.103 (inactive)	0.058 (inactive)	-0.069 (inactive)	-0.042 (inactive)	0.041 (inactive)	0.122 (inactive)	-0.005 (inactive)	-0.074 (inactive)	0 (inactive)	-0.016 (inactive)	0.072 (inactive)	0.165 (inactive)	-0.114 (inactive)	-0.093 (inactive)	-0.092 (inactive)	0.085 (inactive)
C19orf53 (UniProt Q9UNZ5)	-0.136 (inactive)	0.031 (inactive)	0.12 (inactive)	0.201 (inactive)	0.043 (inactive)	0.013 (inactive)	0.126 (inactive)	0.32 (inactive)	0.079 (inactive)	-0.546 (inactive)	0.056 (inactive)	0.016 (inactive)	-0.065 (inactive)	-0.196 (inactive)	0.184 (inactive)	-0.189 (inactive)	-0.044 (inactive)	0.146 (inactive)	0.021 (inactive)	-0.096 (inactive)
CDK9 isoform 2 (UniProt P50750)	-0.02 (inactive)	-0.017 (inactive)	0.233 (inactive)	-0.008 (inactive)	0 (inactive)	-0.113 (inactive)	0.044 (inactive)	0.157 (inactive)	-0.03 (inactive)	-0.144 (inactive)	0.053 (inactive)	-0.067 (inactive)	-0.001 (inactive)	-0.084 (inactive)	0.155 (inactive)	-0.052 (inactive)	0.024 (inactive)	0.036 (inactive)	0.014 (inactive)	0.002 (inactive)
CHP1 (UniProt Q99653)	0.091 (inactive)	-0.024 (inactive)	0.001 (inactive)	0.145 (inactive)	-0.017 (inactive)	0.017 (inactive)	-0.061 (inactive)	-0.02 (inactive)	-0.017 (inactive)	-0.047 (inactive)	-0.048 (inactive)	-0.016 (inactive)	-0.112 (inactive)	0.021 (inactive)	0.016 (inactive)	0.141 (inactive)	-0.042 (inactive)	0.008 (inactive)	-0.035 (inactive)	0.009 (inactive)
COPS4 (UniProt Q9BT78)	0.015 (inactive)	0.043 (inactive)	0.01 (inactive)	-0.004 (inactive)	-0.014 (inactive)	0.009 (inactive)	-0.008 (inactive)	-0.048 (inactive)	-0.019 (inactive)	0.028 (inactive)	-0.001 (inactive)	-0.019 (inactive)	0.019 (inactive)	0.033 (inactive)	-0.062 (inactive)	0.049 (inactive)	0.071 (inactive)	-0.037 (inactive)	-0.025 (inactive)	-0.002 (inactive)
CHERP (UniProt Q8IWX8)	-0.091 (inactive)	-0.069 (inactive)	-0.317 (active)	0.013 (inactive)	-0.074 (inactive)	-0.097 (inactive)	0.048 (inactive)	0.021 (inactive)	0.122 (inactive)	-0.079 (inactive)	-0.042 (inactive)	-0.088 (inactive)	-0.053 (inactive)	0.003 (inactive)	-0.006 (inactive)	0.018 (inactive)	0.127 (inactive)	0.075 (inactive)	0.107 (inactive)	0.055 (inactive)
CDC42BPB (UniProt Q9Y5S2)	-0.022 (inactive)	-0.167 (inactive)	-0.637 (active)	0.124 (inactive)	0.023 (inactive)	-0.063 (inactive)	-0.009 (inactive)	0.267 (inactive)	-0.038 (inactive)	0.023 (inactive)	-0.073 (inactive)	-0.07 (inactive)	-0.034 (inactive)	-0.072 (inactive)	0.052 (inactive)	-0.046 (inactive)	-0.034 (inactive)	0.079 (inactive)	-0.096 (inactive)	-0.087 (inactive)
CHST10 (UniProt O43529)	0.056 (inactive)	-0.062 (inactive)	-0.135 (inactive)	0.059 (inactive)	0.042 (inactive)	-0.435 (active)	-0.003 (inactive)	0.082 (inactive)	0.025 (inactive)	0.036 (inactive)	0.067 (inactive)	-0.096 (inactive)	-0.092 (inactive)	-0.052 (inactive)	0.05 (inactive)	–	-0.015 (inactive)	-0.097 (inactive)	0.069 (inactive)	-0.025 (inactive)
C4A (UniProt P0C0L4)	0.017 (inactive)	0.08 (inactive)	-0.01 (inactive)	-0.083 (inactive)	0.226 (inactive)	0.111 (inactive)	0.01 (inactive)	-0.11 (inactive)	0.086 (inactive)	-0.192 (inactive)	-0.154 (inactive)	0.19 (inactive)	0.111 (inactive)	0.215 (inactive)	-0.008 (inactive)	0.148 (inactive)	-0.02 (inactive)	-0.287 (inactive)	0.001 (inactive)	0.021 (inactive)
CASP3 (UniProt P42574)	0.074 (inactive)	0.008 (inactive)	0 (inactive)	-0.022 (inactive)	0.043 (inactive)	0.048 (inactive)	0.067 (inactive)	-0.076 (inactive)	0.011 (inactive)	0.05 (inactive)	-0.049 (inactive)	0.086 (inactive)	0.009 (inactive)	0.065 (inactive)	-0.025 (inactive)	-0.009 (inactive)	0.022 (inactive)	0.113 (inactive)	-0.029 (inactive)	-0.005 (inactive)

— the supplement of paper PMC10849652
